The structures appear in SMILES notation. Screen size: about 420,000 compounds; about 50,000 (12%) were called active. Roughly 26% stayed inconclusive and do not appear here. What follows is part of a selection rich in actives, with near analogues and random picks from the rest. A number with no mark means an inactive call. Calls come from the whole dose curve; as a rule, active = well fitted inhibition curve with a large enough effect; inconclusive = small, poorly fitted or top-dose-only effect; inactive = flat fitted curve, though single readings scatter.

We go through 63 molecules from PubChem BioAssay AID686979 (National Center for Advancing Translational Sciences (NCATS), 2013).
% is set by controls: 0 for no effect and ±100 for the full control effect; potency is the fitted concentration of half-maximal effect.

The assay in a line: qHTS for Inhibitors of human tyrosyl-DNA phosphodiesterase 1 (TDP1): qHTS in cells in presence of CPT. Note: nearly all actives have a fitted effect of over 55% in size. The conditions noted are these: chicken DT40 Tdp1-/-;hTDP1 cells + 20 nM CPT, ATP luminescence, 48 h; series mostly up to 46.2 µM; activity change, negative = growth inhibition: at the top concentration. The gist of the method: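 Chicken DT40 Tdp1-/- cells stably complemented with human TDP1 were seeded at 400 cells/well in medium containing 20 nM camptothecin, exposed to pin-transferred compounds, and grown at 37 °C for at least 48 hr. Viability was read as ATP luminescence.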
In the case of `COC1=NC2=NCCN2C(OC)=N1`, the “activity change, negative = growth inhibition” value was -6.99%.

Take `O=C(CCSCc1cccc(F)c1)NCc1ccccc1`: the “activity change, negative = growth inhibition” value is -26.1%. On to `CCOc1ccc(N=C2NC(=O)S/C2=C\c2ccc(O)cc2)cc1`, for which the “activity change, negative = growth inhibition” value was -8.1%. On the same count and under the same terms, the figure for `COc1ccc(Cl)cc1NS(=O)(=O)c1cccc(C(=O)NCC2CCCO2)c1` (stereo not drawn) is -18.3%.

With `CN(C)C(CNC(=O)c1ccc(S(=O)(=O)NCc2ccco2)cc1)c1ccccc1` (stereo not drawn), the “activity change, negative = growth inhibition” value is -18.1%. On to `Cc1cc(=O)[nH]c(N/N=C/c2ccc3c(c2)OCCO3)n1`, for which the “activity change, negative = growth inhibition” value is -4.75%. `COc1ccnc(Oc2ccccc2)n1`: the “activity change, negative = growth inhibition” value was 28.3%. Still for that read-out and setting: in the case of `COc1cc(/C=N/NC(=S)Nc2cccnc2)cc(OC)c1O` it was 0.37%; in that of `COc1cc(C(=O)NCCOC(=O)c2cccc(N(C)C)c2)cc(OC)c1OC`, 7.13%. In the case of `CCCCNC(=O)OCCSCCS(=O)(=O)c1ccc(Cl)cc1`, the “activity change, negative = growth inhibition” value was 0.699%. Consider `O=C(Nc1ccc2c(c1)OCCO2)c1cnccn1`, for which the “activity change, negative = growth inhibition” value is -10.2%.

With `O=C(Nc1ccncc1)c1cc(-c2ccccn2)nc2ccc(Br)cc12`, the “activity change, negative = growth inhibition” value is 17%. As to `N#Cc1ccc(-c2cccs2)nc1SCc1ccc(Br)cc1`, the “activity change, negative = growth inhibition” value is -26.8%. Regarding `CC(C)c1ccc(NC(=S)NC2CC3C=CC2C3)cc1` (stereo not drawn), the Potency is 14.6 µM (active). Consider `CCc1ccnc(NC(=O)Nc2ccc(OCc3ccccc3)cc2)c1`, for which the “activity change, negative = growth inhibition” value is -10.7%. For `CCc1c(-c2ccc(F)cc2)ncn1Cc1cccc(-c2ccccc2)c1`, the Potency was 11.6 µM (active). For the molecule `CC1CCCC(C)N1C(=O)COC(=O)COc1ccccc1C#N` (stereo not drawn), the “activity change, negative = growth inhibition” value is 10%. In the case of `COc1ccc2[nH]c(C(=O)N3CCN(C)CC3)c(C)c2c1`, the “activity change, negative = growth inhibition” value was 16.8%. In the case of `Cc1ccc(O/C=C2\OC(=O)c3ccccc32)cc1`, the “activity change, negative = growth inhibition” value was -28%. `CCCN(CCC)C(=O)C1CCCN(c2ncnc3c2nc2n3CCCCC2)C1` (stereo not drawn): the Potency was 14.6 µM (active). Consider `COc1ccccc1C(=O)Nc1cccc(C(=O)N2CCOCC2)c1`, for which the “activity change, negative = growth inhibition” value is 9.81%. On the same count and under the same terms, the figure for `CCc1cc(-c2n[nH]c(=S)n2CC(C)C)cs1` is -6.11%.

`Cc1cccc(NC(c2cccc(F)c2)c2ccc3ccc(C)nc3c2O)n1` (stereo not drawn): the Potency was 8.2 µM (active). Consider `COc1cc2ccccc2cc1C(=O)Nc1ccncc1`, for which the “activity change, negative = growth inhibition” value was -17.4%. For the molecule `Cc1cc2c(cc3c(SCc4nc(-c5ccccc5)oc4C)nnc(C)n32)o1`, the Potency is 16.4 µM (active). As for `Nc1nonc1-n1nnc(C(=O)N/N=C/C2CCCCC2)c1-c1ccccc1`, the “activity change, negative = growth inhibition” value is -15%. `O=C(Nc1ccc(F)cc1)N1CCCC(c2nc3c(nnn3Cc3ccccc3Cl)c(=O)[nH]2)C1` (stereo not drawn): the Potency was 20.6 µM (active).

For `O=C(COC(=O)c1ccccc1)Nc1ccccc1Sc1ccccc1`, the “activity change, negative = growth inhibition” value is -2.56%.

`COc1ccc(-c2ccc(=O)n(CC(=O)Nc3ccc(Br)cc3F)n2)cc1`: the “activity change, negative = growth inhibition” value was -8.26%. As for `COCC(=O)Nc1cc(C(=O)N2CCCC(c3ccccc3)CC2)c2c(c1)nc(-c1ccncc1)n2C` (stereo not drawn), the activity change, negative = growth inhibition is 6.88% [at 9.04 µM].

Take `CNC[C@H](CC1CCCCC1)NC[C@H](NCCC1CCCC1)[C@H](C)O`: the Potency was 16.4 µM (active).

As for `Nc1ncnc2c1ncn2[C@@H]1O[C@H](C(=O)N2CCCN(Cc3ccccc3F)CC2)[C@@H](O)[C@H]1O`, the “activity change, negative = growth inhibition” value was -1.31%. In the case of `Cc1nc2ccccn2c(=O)c1NC(=O)c1ccc(Br)o1`, the “activity change, negative = growth inhibition” value is -3.61%. On the same count and under the same terms, in the case of `COc1ccccc1-n1cnc2cc(C(=O)NCC3CCCO3)ccc21` (stereo not drawn) it was -18%; in that of `O=C(c1cc(C2CCCCN2S(=O)(=O)c2ccccc2)on1)N1CCOCC1` (stereo not drawn), -14.5%. For the molecule `COc1ccc(S(=O)(=O)NCC(c2ccc(C)cc2)N2CCN(C)CC2)cc1OC` (stereo not drawn), the “activity change, negative = growth inhibition” value was -12.4%. For `O=C(CCC1CCCC1)N=C1SC2CS(=O)(=O)CC2N1Cc1ccccc1` (stereo not drawn), the “activity change, negative = growth inhibition” value is -18.1%. `Cc1ccc(C2Nc3cccc4cccc(c34)N2)cc1`: the Potency was 2.59 µM (active). Take `COC(=O)c1scc(C)c1NC(=O)CSc1ccc(Cl)cc1`: the “activity change, negative = growth inhibition” value is -24.1%. For the molecule `Cc1cccc(C(=O)Nc2ccc(CC(=O)O)cc2)c1`, the “activity change, negative = growth inhibition” value was -0.617%. For `Cc1cccc(C2c3c(n(C)c(=O)n(C)c3=O)N=C3c4ccccc4C(=O)C32)c1` (stereo not drawn), the Potency was 8.2 µM (active). As to `COc1ccc(CNC(=O)CN2C(=O)NC3(CCCc4sccc43)C2=O)cc1` (stereo not drawn), the “activity change, negative = growth inhibition” value was 6.22%.

Regarding `CC1(C(=O)NS(=O)(=O)c2ccccc2)CCN1C(=O)C/C=C/c1ccccc1` (stereo not drawn), the “activity change, negative = growth inhibition” value was -13.3%. On to `Cc1cc2cc(CNC(=O)c3ccc(S(=O)(=O)N4CCOCC4)cc3)ccc2[nH]1`, for which the “activity change, negative = growth inhibition” value was -2.39%. As to `CCN1CCN(C(=O)C2CCN(S(=O)(=O)c3cc(Cl)ccc3Cl)CC2)CC1`, the “activity change, negative = growth inhibition” value is 3.59%. For the molecule `Cc1ccc(Cn2c(C)nc3c(c2=O)c2nc4ccccc4nc2n3Cc2ccco2)cc1`, the Potency is 25.9 µM (active).

As to `COc1ccc(CC(=O)NC(C)CCc2ccccc2)cc1` (stereo not drawn), the “activity change, negative = growth inhibition” value is 0.105%.

With `N#Cc1cccc(OC(=O)c2ccc3c(=O)n4c(nc3c2)CCC4)c1`, the “activity change, negative = growth inhibition” value was -29.3%.

Turning to `COC(=O)N(C)C[C@@H]1OCc2cnnn2CCCC(=O)N([C@@H](C)CO)C[C@@H]1C`, the “activity change, negative = growth inhibition” value was -3.67%. Turning to `O=C(Cn1c[n+](CC(=O)c2ccc([N+](=O)[O-])cc2)cn1)c1ccc([N+](=O)[O-])cc1`, the Potency is 16.4 µM (active). Take `Cc1cc(-c2n[nH]c(=S)n2/N=C/C(Br)=C/c2ccccc2)n[nH]1`: the Potency is 1.64 µM (active). For `CCN(CC(=O)Nc1c(F)cccc1F)C(=O)c1ccc(S(=O)(=O)N2CCCCC2)cc1`, the “activity change, negative = growth inhibition” value was -24%. Turning to `CCn1c(O)c2ccc(C(=O)N=NC(=O)c3cccnc3)cc2c1O`, the “activity change, negative = growth inhibition” value was -6.89%. `O=C(COC(=O)Cc1ccc(Br)cc1)Nc1ccc(N2CCOCC2)cc1`: the “activity change, negative = growth inhibition” value is -13%. As for `Oc1ccc(Br)cc1/C=N/Nc1ccccn1`, the Potency was 1.64 µM (active). Consider `CCCC1OC23CCCCC2C(C#N)(C#N)C1(C#N)C(=N)O3` (stereo not drawn), for which the Potency is 5.8 µM (active).

Take `C[C@@H]1CN([C@H](C)CO)C(=O)c2cc(Br)cnc2O[C@@H]1CN(C)Cc1cncnc1`: the “activity change, negative = growth inhibition” value is -9.96%.

Take `CCNC(=O)COc1cc(C)c(Br)c(C)c1`: the “activity change, negative = growth inhibition” value is -8.79%. As to `CCOC(=O)CNC(=O)c1nn(-c2cccc(OC)c2)c(=O)c2ccccc12`, the “activity change, negative = growth inhibition” value is 4.95%. On the same count and under the same terms, in the case of `CN(C(=O)c1ccccc1)c1nccnc1C#N` it was 19.1%.

As for `O=C(O)c1ccc(S(=O)(=O)N2CCOCC2)o1`, the “activity change, negative = growth inhibition” value was 2.34%. Regarding `CC/C(O)=C1\C(=O)CC(C)(C)CC1=NCCc1nc2ccccc2[nH]1`, the Potency was 23.1 µM (active). For `Cc1cc(=O)oc2cc(OCC(=O)Nc3nnc(C4CC4)s3)ccc12`, the “activity change, negative = growth inhibition” value was 1.7%.
